Experimental data published in the supplement of paper PMC10981050.
“And” between values parts separate entries of the source, which are not always exact repeats. Equal values may be shown once. Where a name gives a salt, the structure may show the parent alone.

Key:
Assay in all cases: cell viability relative to vehicle control; higher = less cytotoxic
Conditions in all cases: 10 µM
K562 = tested on: K562
Outline: (§1)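 After removal of identity-inconsistent compounds, the Selleck bioactive, kinase and epigenetic probe libraries were screened on CRISPR-edited mutant clones and isogenic wild-type clones of four leukaemia lines. Plates were 384-well, each well holding 2000 cells in 50 µL medium and receiving a single 10 µM acoustically dispensed dose. CellTiter-Glo luminescence was read 48 h later, after the supernatant was taken off. Genedata Screener was used to express viability as percent of the on-plate vehicle control.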

MARIMO = tested on: MARIMO
Outline: as §1

MOLM14 = tested on: MOLM14
Outline: as §1

OCI-AML2 = tested on: OCI-AML2
Outline: as §1

| Structure (SMILES) | cell viability (K562; SRSF2 genotype: SRSF2 P95H/wt) | cell viability (K562; SRSF2 genotype: SRSF2 wt/wt) [%] | cell viability (MARIMO; SRSF2 genotype: SRSF2 P95H/wt) [%] | cell viability (MARIMO; SRSF2 genotype: SRSF2 wt/wt) [%] | cell viability (MOLM14; SRSF2 genotype: SRSF2 P95H/wt) [%] | cell viability (MOLM14; SRSF2 genotype: SRSF2 wt/wt) [%] | cell viability (OCI-AML2; SRSF2 genotype: P95H/wt) [%] | cell viability (OCI-AML2; SRSF2 genotype: wt/wt) [%] |
| --- | --- | --- | --- | --- | --- | --- | --- | --- |
| CC(C)=CCC[C@](C)(O[C@@H]1O[C@H](CO)[C@@H](O)[C@H](O)[C@H]1O)[C@H]1CC[C@]2(C)[C@@H]1[C@H](O)C[C@@H]1[C@@]3(C)CC[C@H](O)C(C)(C)[C@@H]3[C@@H](O)C[C@]12C [Ginsenoside F1] | 107% and 106% | 102 | 105 | 97.8 | 109 | 104 | 105 | 106 |
| CC(C)=CCC/C(C)=C/CC/C(C)=C/CC/C=C(\C)CC/C=C(\C)CCC=C(C)C [Squalene] | 101% and 105% | 99.6 | 111 | 105 | 101 | 101 | 110 | 108 |
| Cc1ccc(C)c(OCCCC(C)(C)C(=O)O)c1 [Gemfibrozil (Lopid)] | 108% and 109% | 108 | 107 | 106 | 106 | 109 | 106 | 110 |
| COC(=O)C1=C(C)NC(C)=C(C(=O)OCC(C)C)C1c1ccccc1[N+](=O)[O-] (configuration not stated) [Nisoldipine] | 80.1% and 83.8% | 80.3 | 56.3 | 58.6 | 41.7 | 34.7 | 41.2 | 55.3 |
| CCCCCCCCCCCCCCCC(=O)OC [Methyl palmitate] | 103% and 99.7% | 100 | 99 | 92.7 | 103 | 97.7 | 102 | 98.1 |
| Cc1cc(N2CCCCC2)nc2ccccc12 | 97% and 102% | 98.3 | 93.6 | 106 | 98.8 | 109 | 96.6 | 103 |
| Cc1ccc(-n2[nH]c(C)c(N=Nc3cccc(-c4cccc(C(=O)O)c4)c3O)c2=O)cc1C [Eltrombopag] | 77.1% and 80.1% | 74.4 | 62.2 | 71.6 | 77 | 74.6 | 68.8 | 70.1 |
| CCOC(=O)[C@H](CCc1ccccc1)N[C@H]1CS[C@H](c2cccs2)CN(CC(=O)O)C1=O [Temocapril HCl] | 102% and 101% | 98.8 | 101 | 113 | 99.7 | 102 | 102 | 111 |
| CCC(=O)O[C@@H]1CC(=O)O[C@H](C)C/C=C/C=C/[C@H](O)[C@H](C)C[C@H](CC=O)[C@H](O[C@@H]2O[C@H](C)[C@@H](O[C@H]3C[C@@](C)(O)[C@@H](OC(=O)CC)[C@H](C)O3)[C@H](N(C)C)[C@H]2O)[C@H]1OC [Midecamycin] | 84.3% and 87.1% | 89.5 | 89.3 | 102 | 93.3 | 93.7 | 96.2 | 97.4 |
| CO/N=C(\C(=O)N[C@@H]1C(=O)N2C(C(=O)[O-])=C(C[n+]3cccc4c3CCCC4)CS[C@H]12)c1csc(N)n1 [Cefquinome sulfate] | 103% and 99.9% | 91 | 87.5 | 100 | 86.3 | 95.5 | 93.9 | 91.6 |
| O=[N+]([O-])c1ccc(Nc2nc(N3CCOCC3)nc(N3CCOCC3)n2)cc1 | 99% and 99.5% | 95.7 | 95.7 | 95.8 | 112 | 99.8 | 107 | 116 |
| COc1cc(NC(=O)c2ccccn2)ccc1Cl | 85.2% and 86.2% | 94.1 | 87.1 | 92.4 | 99 | 95.3 | 88.4 | 80 |
| C=CC(=O)N1CC(N2CCN(C(=O)CNc3cc(C4(C)CC4)c(Cl)cc3O)CC2)C1 | 93.9% and 95.2% | 97.3 | 88.9 | 102 | 86.1 | 104 | 112 | 108 |
| N#CC[C@H](C1CCCC1)n1cc(-c2ncnc3[nH]ccc23)cn1 [S-Ruxolitinib] | 108% and 98.5% | 113 | 101 | 104 | 75.5 | 89.4 | 83.4 | 77.2 |
| N#CCC1(n2cc(-c3ncnc4[nH]ccc34)cn2)CN(C2CCN(C(=O)c3ccnc(C(F)(F)F)c3F)CC2)C1 | 99.3% and 104% | 107 | 97.5 | 101 | 97.6 | 102 | 108 | 110 |
| O=P(O)(O)C(O)(Cc1cccnc1)P(=O)(O)O [Risedronate sodium] | 95.3% and 102% | 91.4 | 88.9 | 102 | 91.8 | 101 | 93.7 | 98.3 |
| CC1(C)S[C@@H]2[C@H](NC(=O)[C@H](N)c3ccc(O)cc3)C(=O)N2[C@H]1C(=O)O [Amoxicillin sodium (Amox)] | 99.4% and 102% | 105 | 105 | 109 | 96 | 103 | 105 | 93.4 |

| Structure (SMILES) | cell viability (K562; SRSF2 genotype: SRSF2 P95H/wt) | cell viability (K562; SRSF2 genotype: SRSF2 wt/wt) [%] | cell viability (MARIMO; SRSF2 genotype: SRSF2 P95H/wt) [%] | cell viability (MARIMO; SRSF2 genotype: SRSF2 wt/wt) [%] | cell viability (MOLM14; SRSF2 genotype: SRSF2 P95H/wt) [%] | cell viability (MOLM14; SRSF2 genotype: SRSF2 wt/wt) [%] | cell viability (OCI-AML2; SRSF2 genotype: P95H/wt) [%] | cell viability (OCI-AML2; SRSF2 genotype: wt/wt) [%] |
| --- | --- | --- | --- | --- | --- | --- | --- | --- |
| O=c1cc(-c2ccccc2)oc2cc(O)c(O)c(O)c12 [Baicalein] | 81.4% and 80% | 80.5 | 88.2 | 83.8 | 74.8 | 85.2 | 91.2 | 82.6 |
| COC(=O)[C@@]1(C)CC[C@]2(C(=O)O)CC[C@]3(C)C(=CC[C@@H]4[C@@]5(C)C[C@H](O)[C@H](O[C@@H]6OC[C@@H](O[C@@H]7O[C@H](CO)[C@@H](O)[C@H](O)[C@H]7O)[C@H](O)[C@H]6O)[C@@](C)(CO)[C@@H]5CC[C@]43C)[C@@H]2C1 [Esculentoside A] | 110% and 105% | 105 | 104 | 108 | 108 | 107 | 96.8 | 105 |
| CC[C@H](Nc1ncnc2[nH]cnc12)c1oc2ccccc2c(=O)c1-c1cccc(F)c1 [Tenalisib (RP6530)] | 101% and 96% | 98.2 | 95.2 | 100 | 82.4 | 84.4 | 84.8 | 87.5 |
| Nc1ccc(S(=O)(=O)Nc2cncc(Cl)n2)cc1 [Sulfalozine sodium] | 101% and 97.3% | 104 | 103 | 111 | 92.7 | 102 | 107 | 88.8 |
| C[C@H]1CNCCCN1S(=O)(=O)c1cccc2cncc(F)c12 [Ripasudil (K-115)] | 104% and 103% | 108 | 101 | 106 | 74.7 | 101 | 76.7 | 82.9 |
| OC[C@H]1O[C@@](CO)(OC[C@@]2(OC[C@@]3(OC[C@@]4(O[C@H]5O[C@H](CO)[C@@H](O)[C@H](O)[C@H]5O)O[C@H](CO)[C@@H](O)[C@@H]4O)O[C@H](CO)[C@@H](O)[C@@H]3O)O[C@H](CO)[C@@H](O)[C@@H]2O)[C@@H](O)[C@@H]1O [1F-Fructofuranosylnystose] | 110% and 109% | 104 | 109 | 103 | 103 | 107 | 101 | 108 |
| COc1ccc2c(c1O)-c1c(O)c(OC)cc3c1[C@H](C2)[N+](C)(C)CC3 [Magnoflorine] | 97.9% and 97.3% | 101 | 98 | 105 | 99.3 | 100 | 103 | 107 |
| O=c1[nH]c(=O)n(C2CCCO2)cc1F (configuration not stated) | 107% and 105% | 103 | 96.4 | 108 | 99.7 | 104 | 93.9 | 105 |
| COc1ccc([C@@H]2Sc3ccccc3N(CCN(C)C)C(=O)[C@@H]2OC(C)=O)cc1 [Diltiazem HCl] | 99.8% and 95.7% | 91.9 | 98 | 98.1 | 99.3 | 98.7 | 94.1 | 99.1 |
| CC[C@@H]1/C=C(\C)C[C@H](C)C[C@H](OC)[C@H]2O[C@@](O)(C(=O)C(=O)N3CCCC[C@H]3C(=O)O[C@H](/C(C)=C/[C@@H]3CC[C@@H](O)[C@H](OC)C3)[C@H](C)[C@@H](O)CC1=O)[C@H](C)C[C@@H]2OC [Ascomycin (FK520)] | 75.8% and 83% | 83.6 | 86.6 | 96.8 | 89.1 | 89.1 | 95.8 | 93.5 |
| C/C=C1\[C@H]2C=C(C)C[C@]1(N)c1ccc(=O)[nH]c1C2 [(-)-Huperzine A (HupA)] | 105% and 103% | 108 | 103 | 103 | 115 | 110 | 109 | 103 |
| COc1ccc2cc3[n+](cc2c1OC)CCc1cc2c(cc1-3)OCO2 [Berberine chloride] | 66.5% and 69.6% | 65.3 | 67.2 | 66.7 | 70.4 | 81.3 | 48.9 | 53.8 |
| NC(=O)c1ncn([C@@H]2O[C@H](CO)[C@@H](O)[C@H]2O)c1N [AICAR (Acadesine)] | 109% and 107% | 109 | 101 | 110 | 107 | 118 | 93.1 | 105 |
| COC1(c2sc3c(N4CCOCC4)nc(-c4cnc(N)nc4)nc3c2C)COC1 | 40.8% and 45.4% | 40.3 | 47.9 | 38 | 26.3 | 24.1 | 4.68 | 16.4 |
| Cc1coc2c1C(=O)C(=O)c1c-2ccc2c(C)cccc12 [Tanshinone I] | 66.7% and 48.1% | 41.4 | 70.6 | 63.4 | 76.1 | 48.3 | 57.5 | 60 |
| CC[C@@](C)(Nc1ccnc(-c2c[nH]c3ncccc23)n1)C(=O)NCC(F)(F)F [Decernotinib (VX-509)] | 98.6% and 99.9% | 104 | 95.1 | 96.2 | 88.8 | 106 | 85.1 | 92.2 |
| N#CC(=Cc1cn(-c2ccccc2)c2ccccc12)C(=O)O | 111% and 90.4% | 93.5 | 86.3 | 94.5 | 89.2 | 97.2 | 91 | 95.4 |
